Assay outcomes deposited in PubChem by National Center for Advancing Translational Sciences (NCATS).
GLP-1R inv ag = GLP-1 receptor (human) inverse agonism; P43220; HEK293 GLP-1R CRE-luciferase, luminescence, 24 h; GLP-1R form is constitutively active; Potency, µM (titrated, usually from 38.3 µM), for inactives: at the top dose activity change, negative = inhibition, actives largely listed as inhibitors; hit rate 1.6% among 410,000; AID 624417; further: potency means the concentration at half of the fitted maximal effect; on the % scale 0 is the no-effect control and ±100 the full control effect; nearly all actives have a fitted effect of over 55% in size
Target sequence (P43220 whole entry, looked up): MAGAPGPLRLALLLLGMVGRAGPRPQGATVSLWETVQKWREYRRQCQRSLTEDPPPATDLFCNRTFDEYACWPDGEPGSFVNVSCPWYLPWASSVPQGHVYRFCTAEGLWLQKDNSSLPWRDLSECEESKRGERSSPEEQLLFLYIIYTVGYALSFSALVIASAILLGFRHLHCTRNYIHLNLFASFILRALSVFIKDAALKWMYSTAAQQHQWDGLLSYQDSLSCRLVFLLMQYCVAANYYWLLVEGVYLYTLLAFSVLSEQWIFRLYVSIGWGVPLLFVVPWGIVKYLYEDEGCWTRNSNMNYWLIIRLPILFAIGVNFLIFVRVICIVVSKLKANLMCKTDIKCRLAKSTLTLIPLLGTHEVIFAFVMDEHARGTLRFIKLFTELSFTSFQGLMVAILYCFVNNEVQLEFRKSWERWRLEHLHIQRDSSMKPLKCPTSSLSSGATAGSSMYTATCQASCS
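Inverse agonists were sought by their lowering of basal cAMP reporter luciferase output in HEK293 cells stably carrying constitutively active human GLP-1R, after 24 h compound treatment.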
GLP1R cytotox = cytotoxicity in counter-screen for GLP-1R inverse agonists | HEK293 cAMP-luciferase reporter cells, luminescence, 24 h | Potency, µM (series often up to 38.3 µM), for inactives: at the top dose activity change, negative = inhibition, usual class: inhibitors | hit rate 0.13% among 410,000 | AID 624418;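 further: loss of luciferase light is scored as toxicity; potency means the concentration at half of the fitted maximal effect; on the % scale 0 is the no-effect control and ±100 the full control effect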
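Here, cytotoxicity is scored as loss of luminescence. The MLSMR collection was tested on cells seeded in medium containing 10% Nu serum, with a 24 hr compound exposure preceded by 12 hours of culture.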
D3 ag = D3 dopamine receptor (human) agonism; P35462; D3R DiscoveRx beta-arrestin cells, luminescence, 90 min; max activation, %; hit rate 0.58% among 410,000; in the data active means max activation above about 30%; further: 0% is about no effect
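Cells at 1500/well, incubated overnight, then treated with pinned compounds (dopamine as control) for 90 min at 37 degrees C. DiscoveRx reagent added for 30 - 60 minutes at room temperature; luminescence read.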
GLP1R ag = activates the human GLP-1 receptor. hit rate 0.007% among 380,000. Potency, µM (series often up to 45.6 µM), for inactives: at the top dose activation, usual class: activators. HEK293 GLP-1R CRE-luciferase, luminescence, 4-6 h; cells express a hypersensitive GLP-1R form. AID 624172. P43220; further: potency means the concentration at half of the fitted maximal effect; % of control where 0% means no effect
ClpP mod = qHTS Assay for Activators of ClpP; AID 651965, 2013; hit rate 1.9% among 340,000; purified B. subtilis ClpP, FRET peptide cleavage, 20 min; ATP-dependent Clp protease proteolytic subunit (Bacillus subtilis (strain 168)), P80244; Potency, µM (top dose mostly 57.5 µM), inactives show at the top dose activity change, negative = active; active means well fitted falling curve with a large enough effect; inconclusive means small, poorly fitted or top-dose-only effect; inactive means no such curve, though single readings can be large or run the other way; further: potency means the concentration at half of the fitted maximal effect; the source files actives as falling curves though it sought activators and does not explain the sign; nearly all actives have a fitted effect of over 65% in size
Target sequence (P80244 whole entry, looked up): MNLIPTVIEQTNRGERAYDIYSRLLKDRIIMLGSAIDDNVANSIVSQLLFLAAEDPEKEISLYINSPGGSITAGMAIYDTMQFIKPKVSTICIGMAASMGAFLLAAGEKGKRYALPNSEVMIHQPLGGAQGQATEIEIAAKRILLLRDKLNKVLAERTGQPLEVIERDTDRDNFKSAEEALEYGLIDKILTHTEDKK
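Buffer: 100 mM Tris/HCl pH8, 100 mM KCl, 0.05% low protease BSA, 2.5% glycerol, 0.01% Tween-20. ClpP 10 microg/mL final; 20 min RT; delta FRET normalized to ADEP and DMSO controls.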
D3 antag = blocks the human D3 dopamine receptor. D3R cells, DiscoveRx beta-arrestin luminescence, antagonist mode; stronger effect = lower value. max response, negative = inhibition, %. hit rate 2.5% among 360,000. AID 652054; in the data active means max response below about -50%; inconclusive means no clear call, values can overlap the other calls; further: on the % scale 0 is the no-effect control and ±100 the full control effect
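Cells expressing the human receptor were seeded at 1500 cells/well, incubated overnight at 37 degrees C in 5% CO2, then exposed to library compounds with dopamine controls for 90 minutes at 37 degrees C before luminescent detection.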
* = called active by the depositor; ? = inconclusive; · = no result shown. A selection: hits, their analogues and other compounds. The true share with any hit is near 5.7%. Unless noted, the call rests on the fitted dose curve; in most records, active means well fitted curve in the direction sought with a large enough effect; inconclusive means small, poorly fitted or top-dose-only effect, or another doubt; inactive means no such curve, though single readings can be large; an effect the other way counts as inactive or inconclusive.

SMILES | GLP-1R inv ag | GLP1R cytotox | D3 ag | GLP1R ag | ClpP mod | D3 antag
CCn1nc(C(=O)OCC(=O)NCC(C)C)c2ccccc2c1=O | 19% | -7% | 10 | 4% | -1% | -1
Cc1ccc(S(=O)(=O)N2C/C=C\CN(S(=O)(=O)c3ccccc3Br)CC2)cc1 | 10µM* | 2% | 9 | 1% | 1% | 25
CCc1ccc(OCC(=O)O/N=C(\N)c2ccncc2)cc1 | ? | 9% | 11 | 6% | 0% | 14
Cc1ccc(OCC(=O)Nc2ccccc2C(=O)OCc2cc(=O)n3nc(C4CC4)sc3n2)cc1 | 8% | -1% | 37* | · | -5% | ·
O=C(NC1CCCCC1)[C@@H]1CC=C[C@@H]2CCN(Cc3ccc(Cl)c(Cl)c3)C(=O)[C@@H]21 | · | · | · | · | -4% | ·
Cn1c(=O)c2nc(SCC(=O)Nc3ccc(Cl)c(Cl)c3)n(C)c2n(C)c1=O | -3% | 3% | 6 | · | 2% | ·
O=[N+]([O-])c1ccc2ncnc(N3CCN(Cc4ccc5c(c4)OCO5)CC3)c2c1 | ? | -12% | 43* | -1% | -2% | -17
Cc1ccc(C(=O)CC(=O)c2ccccc2C)c(O)c1 | ? | 32% | 11 | 5% | 0% | -50*
Cc1ccc(C)c(N2CCN(C(=O)C3CCN(S(=O)(=O)c4c(C)noc4C)CC3)CC2)c1 | 11µM* | -14% | 11 | 1% | 0% | 21
CC(C)CC(NC(=O)C1CCCCC1)C(=O)N1CCN(c2ccccn2)CC1 (stereo not drawn) | 0% | -5% | -2 | -4% | 28µM* | -10
COc1cc(NC(=O)c2cc(Cl)ccc2Cl)ccc1-c1cc2ccccc2oc1=O | -4% | -2% | 5 | -17% | 28µM* | 6
CN1CCN(c2ccc(Cl)cc2NC(=O)c2cc(=O)[nH]c3ccccc23)CC1 | ? | -30% | -2 | 17% | 1% | 5
CC(C)(C)C(=O)O/N=C(\N)c1c(Cl)cccc1Cl | -5% | 4% | 5 | 5% | · | 1
CN(CC(O)COc1ccccc1F)C1CCCCC1 (stereo not drawn) | 16% | 16% | -23 | 14% | · | -2
Cc1cc(=O)c(C(=O)O)cn1Nc1ccc(F)cc1 | 3% | 10% | -10 | -9% | 0% | ?
Cc1cccc(S(=O)(=O)c2c(N)n(-c3ccccc3)c3nc4ccccc4nc23)c1 | 8% | 3% | -24 | 16% | 14µM* | -30
C=CCN(CC=C)CCOc1cc(C)ccc1[N+](=O)[O-] | ? | 2% | -11 | 10% | · | ?
CCOC(=O)c1cc2c(=O)n3ccccc3nc2n(CC2CCCO2)c1=NC(=O)c1ccc(F)cc1 (stereo not drawn) | 5% | 5% | 10 | · | 4% | ·
CCOC(=O)c1ccc2[nH]c(CSc3nnc(-c4cccc(F)c4)n3C)cc(=O)c2c1 | 8% | 2% | 9 | · | 0% | ·
CC(=O)Nc1ccc(NS(=O)(=O)c2ccc3[nH]c4c(c3c2)CCCCC4)cc1 | -13% | -10% | -2 | -3% | 0% | ·
C/C1=C2N=C(/C=C3N=C(/C(C)=C4\[N-][C@@H]([C@H](CC(N)=O)[C@]4(C)CCC(=O)NC[C@@H](C)OP(=O)([O-])O[C@@H]4[C@@H](O)[C@H](n5cnc6cc(C)c(C)cc65)O[C@@H]4CO)[C@@]4(C)N=C1[C@H](CCC(N)=O)[C@@]4(C)CC(N)=O)[C@H](CCC(N)=O)C\3(C)C)[C@@H](CCC(N)=O)[C@@]/2(C)CC(N)=O.[CH3-].[Co+3] | · | · | · | -12% | · | ·
OC(CNC1CCCc2ccccc21)COc1ccc2ccccc2c1 (stereo not drawn) | ? | -9% | -3 | 9% | 0% | -4
CC(=O)N1c2ccccc2C(=O)C1N1CCN(c2cccc(C)c2C)CC1 (stereo not drawn) | 17% | 2% | 5 | · | -20% | ·
Oc1c(CNc2ccccc2)cc(COCc2ccccc2)c2cccnc12 | · | · | · | -3% | · | ·
CCOC(=O)COc1ccc2nsnc2c1Cl | -37% | 75% | -1 | -5% | 35µM* | -7
SMILES | GLP-1R inv ag | GLP1R cytotox | D3 ag | GLP1R ag | ClpP mod | D3 antag
CC(=O)c1ccc(NC(=O)CCSCCC(=O)Nc2ccc(C(C)=O)cc2)cc1 | 12% | -4% | -1 | 0% | -4% | 4
COc1ccccc1Cc1c(-c2ccco2)nc2ccc(C)cn12 | 12% | -9% | -13 | 1% | 5% | -50*
CCOCCCNC(=O)C(c1ccc(C)cc1)N(Cc1ccc2c(c1)OCO2)C(=O)c1ccccc1O (stereo not drawn) | -29% | -13% | 0 | · | -1% | ·
CC#CC[C@@H](C)[C@@H](O)/C=C/[C@H]1[C@H]2c3cccc(CCCC(=O)O)c3O[C@H]2C[C@@H]1O | · | · | · | 1% | · | ·
COc1ccc(C(=O)N(c2ccc(C)cc2)S(=O)(=O)c2ccc(C)cc2)cc1 | 3.2µM* | ? | -14 | · | -2% | ·
CC(C)c1nnc(NC(=O)C2CCN(C(=O)C(C)(C)C)CC2)s1 | · | · | · | · | -1% | ·
CCOCCCN(C)C1CCN(C(=O)c2oc3ccccc3c2NC(=O)COc2ccc(F)cc2)CC1 | -27% | 4% | -16 | -1% | -5% | -8
Nc1nonc1OCCN1CCN(c2ccc([N+](=O)[O-])c3cccnc23)CC1 | 1% | ? | -8 | 16% | · | -5
O=C(NC(=S)N1CCN(c2ccc(Cl)cc2[N+](=O)[O-])CC1)c1cccs1 | 10µM* | 5.6µM* | -15 | -22% | 2% | -22
O=C(c1cn(-c2ccccc2)nc1-c1ccccc1)N1CCOCC1 | -26% | -6% | -3 | 0% | -3% | 22
O=c1c2c(-c3ccc(Cl)cc3)csc2ncn1/N=C/c1cccc([N+](=O)[O-])c1O | -16% | -25% | -23 | 0% | -1% | -61*
CCCCN(CCCC)S(=O)(=O)c1ccc(NC(=O)c2ccc([N+](=O)[O-])cc2Cl)cc1 | 4µM* | -24% | -8 | -8% | -27% | -25
COc1cccc(NC(=O)C(CCSC)NC(=O)C2CCC(C)CC2)c1 (stereo not drawn) | -24% | -1% | -2 | · | 2% | ·
Cc1cc(C)n(-c2ccc(C(=O)OCc3ccccc3)cc2)n1 | ? | 19% | -4 | 13% | · | -1
OCCOCCNc1ncnc2c1c(-c1ccccc1)cn2-c1ccccc1 | 2% | -3% | 4 | 27% | -4% | 1
Cc1noc(C)c1COc1ccc(C(=O)Nc2ccccc2)cc1 | -7% | ? | 2 | 6% | 1% | -55*
COC(c1ccccc1)c1nnc(CCC(=O)N(C)CCCC2CCCC2)o1 (stereo not drawn) | 10µM* | -19% | 1 | 12% | 0% | -1
COc1ccc(-c2cc3nc(C4CCN(C(=O)OC(C)(C)C)CC4)c(C(=O)Nc4cc(Cl)cc(Cl)c4)cn3n2)cc1 | 10% | 9% | -12 | · | ? | ·
CN(C)c1ccc(NC(=S)Nc2ccc3c(c2)c(=O)n(C)n3-c2ccc(C(C)(C)C)cc2)cc1 | ? | -16% | -17 | 5% | -3% | -54*
Cc1ccc(N=C2c3ccccc3C(=O)C2[N+](=O)[O-])cc1C (stereo not drawn) | 9% | -12% | -4 | -1% | 1% | -58*
C=CCOc1ccc(CN(C)CC(O)COc2ccc(CCC(C)=O)cc2)cc1 (stereo not drawn) | 11µM* | 8% | -22 | 4% | · | 0
